# Rows were chosen to be rich in hits. Some 1.9% of all compounds tested hit in one or more screens of this group.
# CR mimetic SO: caloric restriction mimetics inhibiting age-related superoxide in yeast; S. cerevisiae aged cells, superoxide DHE fluorescence; active compounds read low; superoxide response (% of plate mean), % at 10 µM; 330,000 tested, 0.18% active;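 active = superoxide response under a set limit, about three screen SD below normal, cut at about 65% in these data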;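 also: yeast aged for seven days with compound at 30 °C before DHE staining; 100% = average MFI of all compound-treated wells on the plate with controls excluded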
# MCL1 BIM primary: disrupts human MCL1 binding to BIM-BH3 peptide; Q07820; GST-MCL1 / FITC-Bim-BH3 fluorescence polarization; inhibition, % at 10.9 µM; 320,000 tested, 0.68% active; AID 2057;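 active = inhibition above the mean inhibition of all tested compounds plus 3 SD, set per campaign, cut at about 40% in these data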;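 also: 0% = DMSO wells and 100% = unlabeled Bim-BH3 peptide control; higher means more loss of mP so more displacement of Bim peptide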
# BCLXL inh: Bcl-xL (human) inhibition; 320,000 tested, 0.7% active; Q07817; inhibition, % at 10.9 µM; GST-Bcl-xL / FITC-Bim BH3 peptide fluorescence polarization;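 active = inhibition above the mean of all tested compounds plus 3 SD, cutoff set per campaign, cut at about 30% in these data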;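 also: 0% = DMSO wells and 100% = unlabeled Bim-BH3 peptide competitor; inhibitors lower millipolarization by displacing the labeled peptide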
# GLD-1 RNA inh: GLD-1-TGE RNA interaction inhibition (C. elegans); Q17339; purified GLD-1 + fluorescein TGE RNA, fluorescence polarization; inhibition, % at 5.96 µM; 320,000 tested, 0.44% active; AID 2280;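 active = percent inhibition above a per-plate cutoff, the plate mean of test compounds plus 3 SD, cut at about 30% in these data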;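 also: 0% = DMSO wells with GLD-1 and probe and 100% = wells lacking GLD-1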
# MEX-5 binding: C. elegans MEX-5 TCR-2 RNA binding activity; Q9XUB2; MEX-5/FITC-TCR2 RNA binding, fluorescence polarization; active compounds read low; activity score (negative = inhibition of binding), % at 10 µM; 300,000 tested, 0.38% active; AID 1832;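 active = inhibition past about -25% in most replicates, and total fluorescence under double the plate's negative control median, limit read from the data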;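 also: 0% = DMSO and -100% = 5 µM competing unlabeled TCR2 RNA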
# Target sequence (Q9XUB2 whole entry, looked up): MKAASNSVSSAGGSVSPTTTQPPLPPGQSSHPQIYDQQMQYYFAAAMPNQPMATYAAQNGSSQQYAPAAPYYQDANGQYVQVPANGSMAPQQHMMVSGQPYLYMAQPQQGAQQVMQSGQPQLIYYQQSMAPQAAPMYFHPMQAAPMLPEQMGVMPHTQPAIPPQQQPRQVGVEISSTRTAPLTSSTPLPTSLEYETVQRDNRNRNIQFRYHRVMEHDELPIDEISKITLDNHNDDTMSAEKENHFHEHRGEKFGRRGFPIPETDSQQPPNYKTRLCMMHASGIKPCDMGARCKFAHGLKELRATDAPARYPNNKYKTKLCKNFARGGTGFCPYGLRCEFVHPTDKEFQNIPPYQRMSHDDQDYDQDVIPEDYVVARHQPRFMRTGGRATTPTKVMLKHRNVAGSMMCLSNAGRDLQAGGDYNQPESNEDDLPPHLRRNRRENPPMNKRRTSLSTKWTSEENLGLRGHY
# LANA-H2A inh: blocks KSHV LANA binding to histone H2A/H2B. Q9QR71. cell-free LANA-H2A/H2B peptide, fluorescence polarization. inhibition, % (no concentration beside the values). 320,000 tested, 0.6% active. AID 2629; in the data active = inhibition mostly above about 10%, no sharp cut-off; inactive = mostly below about 6.7%
# GLD1 RNA confirm: GLD-1 TGE RNA interaction inhibition, confirmation; shares compounds with GLD-1 RNA inh; 550 tested, 10% active; inhibition, % at 5.96 µM; GLD-1/FL-TGE RNA fluorescence polarization, biochemical; AID 2459;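 active = average inhibition across triplicates above the hit cutoff set in the primary screen, cut at about 32% in these data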;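 also: 0% = GLD-1 with RNA probe and DMSO and 100% = wells lacking GLD-1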
# Superoxide pick: confirmation of caloric restriction mimetics inhibiting yeast age-related superoxide; S. cerevisiae aging, superoxide DHE fluorescence; active compounds read low; superoxide response (% of plate), % at 10 µM; shares compounds with CR mimetic SO; AID 434994; 850 tested, 1% active;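 active = superoxide signal below 65% of the plate average of sample wells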;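 also: cells aged with compound for 7 days at 30 degrees C before staining; 100% equals mean DHE fluorescence of all compound wells on the plate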
# DHE counter: counter-screen for compounds affecting DHE oxidation and fluorescence in yeast. shares compounds with CR mimetic SO. S. cerevisiae BY4741, flow cytometry; active compounds read low. fluorescence response, % at 10 µM. 850 tested, under 10 active. AID 435000;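 active = fluorescence response below 15%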;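 also: percent of the mean fluorescence averaged over all compound wells on the plate; lower means stronger quenching of DHE signal or ROS scavenging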
# The depositor's hits bear a star; i = inactive; · = not tested or not shown.
SMILES,CR mimetic SO,MCL1 BIM primary,BCLXL inh,GLD-1 RNA inh,MEX-5 binding,LANA-H2A inh,Superoxide pick,DHE counter,others
O=c1[nH]c2ccccc2cc1CN(Cc1cccnc1)S(=O)(=O)c1ccc(Cl)cc1,65*,3,1,-1,-2,20,121,104,
COc1cccc(C(=O)O/N=C(\N)c2ccccn2)c1OC,110,1,-1,-5,-1,1,·,·,
COc1ccc(-c2c(-c3cc(OC)cc(OC)c3)n(C)c3ccc(-c4ccc(S(N)(=O)=O)cc4)cc23)cc1,88,0,2,-6,·,-1,·,·,
CC1CCCCC1NC(=O)c1c(O)nc2ccccn2c1=O (stereo unspecified),98,4,3,1,-1,-3,·,·,
CCOC(=O)c1cccc(S(=O)(=O)N2CCCC2)c1,93,4,1,-5,-1,-7,107,91,
CCOc1ncccc1C(=O)N1CCN(c2cccc(C)c2C)CC1,·,·,·,·,-1,·,114,107,
O=C(NC(Cc1ccccc1)C(=O)O)/C(=C/c1ccccc1)NC(=O)c1ccccc1 (stereo unspecified),65*,4,4,-8,0,-7,107,99,
Clc1ccc(C(c2ccccc2Cl)C(Cl)Cl)cc1 (stereo unspecified),107,-4,2,2,·,-5,·,·,
Cn1c(=O)[nH]c(=O)c2c1nc(N1CCNCC1)n2Cc1ccccc1,102,-1,8,-6,3,-1,·,·,
c1ccc(-c2cc3cc4c(cc3cn2)OCO4)cc1,84,·,·,6,·,1,·,·,
Cc1ccccc1[C@]1(C)ON(c2ccccc2C(F)(F)F)C1=O,106,1,0,-1,·,-2,·,·,
COc1cccc(CNC(=O)COC(=O)c2cc([N+](=O)[O-])ccc2N2CCCC2)c1,85,29,6,-1,·,0,·,·,
C=CCn1c(SCC(=O)NC2CCCCC2)nnc1-c1ccc(OC)cc1,57*,1,0,10,·,-6,114,112,
O=C(Nc1ccccc1)/C(=C/c1cccnc1)NC(=O)c1ccco1,62*,0,7,0,·,0,113,101,
CC1CCC(C#N)(N(C)C(=O)CSc2nnc(C3CC3)n2C2CC2)CC1 (stereo unspecified),100,-2,-2,12,·,-7,·,·,
CC(=O)Nc1cc2c(cc1NC(=O)Cn1nc(-c3ccccc3F)ccc1=O)OCCO2,62*,1,2,1,-4,3,100,110,
CCNC(=O)N1c2ccc(OC)cc2C(C)=CC1(C)C,61*,-2,52*,70*,-3,-1,110,112,GLD1 RNA confirm=-4
O=c1[nH]c(-[n+]2ccccc2)c(/C=N/N=C(\[O-])c2ccccc2)s1,126,16,13,15,-5,-1,·,·,
CCc1ccc(OCC(O)Cn2c(N3CCCCC3)nc3c2c(=O)[nH]c(=O)n3C)cc1 (stereo unspecified),101,-1,3,36*,0,4,·,·,GLD1 RNA confirm=-3
COc1cccc(N(CC(=O)NCC2CCCO2)C(=O)CNS(=O)(=O)c2ccccc2)c1 (stereo unspecified),95,36,41*,38*,2,2,·,·,GLD1 RNA confirm=1
Cc1cc(=O)oc2c3c(ccc12)OC/C3=N/N,101,9,7,1,-3,3,·,·,
CCOC(=O)C1=C(C)N(c2ccc(C)cc2)C(=O)/C1=C\c1ccc(O)c(OC)c1,98,3,10,6,3,3,·,·,
O=C(NCc1ccccn1)c1ccc(OC2CCN(Cc3ccccc3)CC2)cc1,99,4,2,-4,0,-2,·,·,
O=C(c1cccnc1)N1CCN(c2ccccc2Cl)CC1,97,0,4,2,0,-1,117,91,

# Screening data deposited in PubChem by several laboratories.
